Data: PubChem BioAssay (NCATS)
Inconclusive results are not listed. Where a call stands in place of a potency, no number is given. Active and inactive are the calls of the source. The call rests on the fitted dose curve; in most records, active means well fitted inhibition curve with a large enough effect; inconclusive means small, poorly fitted or top-dose-only effect; inactive means no such curve, though single readings can be large or run the other way. Residues, ends and D or L forms follow the SMILES beside them. *: point of attachment. Cbz = O=C(OCc1ccccc1)*

molecular target: Muscarinic acetylcholine receptor M1 (Rattus norvegicus) (UniProt P08482); assay: qHTS Assay for Antagonists of Acetylcholine Muscarinic M1 Receptor: Kinetic Measurement of Intracellular Calcium Response (AID 943); conditions: M1-expressing cells, kinetic intracellular calcium fluorescence; series mostly up to 35.3 µM; further: nearly all actives have a fitted effect of over 75% in size
Sequence (P08482 whole entry, looked up): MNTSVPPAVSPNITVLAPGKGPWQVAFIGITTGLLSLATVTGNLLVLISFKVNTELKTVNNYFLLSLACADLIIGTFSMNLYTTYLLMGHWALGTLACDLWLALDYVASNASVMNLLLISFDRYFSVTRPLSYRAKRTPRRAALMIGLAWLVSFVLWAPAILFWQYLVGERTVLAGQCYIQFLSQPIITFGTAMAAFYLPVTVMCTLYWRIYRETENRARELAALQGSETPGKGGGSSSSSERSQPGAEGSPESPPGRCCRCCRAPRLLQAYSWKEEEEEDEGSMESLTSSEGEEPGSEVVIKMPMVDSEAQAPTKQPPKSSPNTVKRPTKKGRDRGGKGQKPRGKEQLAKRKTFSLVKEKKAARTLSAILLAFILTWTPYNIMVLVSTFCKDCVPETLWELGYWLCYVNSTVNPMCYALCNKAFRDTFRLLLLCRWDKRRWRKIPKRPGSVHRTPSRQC
Excerpt: NIH Molecular Libraries Screening Centers Network [MLSCN]
NIH Chemical Genomics Center [NCGC]
Acetylcholine muscarinic M1 receptor is a G-protein coupled receptor (GPCR) coupling to the Gq G protein. It is mainly expressed in brain and functionally related to the learning and memory processes. The agonists of this receptor have the potential for the treatment of Alzheimer's disease and cognitive impairments associated with Schizophrenia. Upon an activation of the M1 receptor, phosholipase C (PLC) is activated to produce inositol 1,4,5-trisphosphate (IP3) and diacyl glycerol (DAG) resulting in increase of intracellular free Ca2+ and activation of protein kinase C (PKC). The increase of intracellular calcium can be measured by the fluorescent calcium dyes, Fluo-3 and Fluo-4, using a fluorescence kinetic plate reader.
We have obtained a M1-CHO cell line transfected with rat acetylcholine M1 receptor and optimized a calcium assay with this cell line for compound screening as a counter-screen assay for other Gq-coupled GPCRs.
NCGC Assay Protocol Summary:
The CHO-M1 (CHO-M1) cell line transfected with the rat acetylcholine muscarinic M1 receptor was obtained from ATCC. The cells were maintained in call culture flasks with F12 Kaighn's media (Invitrogen) supplemented with 10 % FBS, 100 units/ml penicillin, 100 ug/ml streptomycin and 250 ug/ml geneticin (Invitrogen) at 37C, 5 % CO2 in a humidified atmosphere. At 90-95 % confluence, the cells were then detached in 15 ml […] % trypsin by 3 minutes incubation at 37C and centrifuged at 1000 RPM to remove the trypsin solution. The resulting cell pellet was resuspended in the cell freezing media containing 10 % DMSO (Invitrogen) at a density of 4 x 10^7 cells/ml. The aliquots of cells at 0.5 - 1 ml per vial were frozen down slowly at 1 degree C/min using a Cryo 1 degree C freezing container in the presence of isopropanol (Nalgene Nunc, Rochster, NY) overnight in a -80C freezer. The frozen cells were then transferred to liquid nitrogen for the storage up to one year.
The resuspended frozen cells were plated at 3 ul/well with 2000 cells in the black, tissue culture treated, clear bottom 1536-well plates. After overnight incubation at 37C, 5% CO2, 2.5 ul/well no-wash calcium dye (containing Fluo-4, BD Biosciences) were loaded and incubated at 37C, 5 % CO2 for 1 hour followed by a 10 min incubation with 20 nl compound in DMSO solution. The assay plates were then placed onto the kinetic fluorescence plate reader (FDSS-7000, Hamamatsu) for a measurement of the kinetic changes in intracellular free calcium. The basal fluorescence signal was measured for 6 times at 1 Hz followed by an addition of 1 ul of carbachol and continued 4 min measurement. The results were calculated as the maximal signal (peak) divided by the minimal signal (basal).
1536-well assay protocol:
(1) 3 ul/well containing 2000 M1-CHO cells in 1536 tissue culture treated black/clear bottom plate
(3) Add 1ul/well calcium dye (from no-wash calcium dye kit, BD Biosciences) containing […]
(4) Incubate 1 hour at 37C with 5% CO2
(5) Add 20 nl compound diluted in DMSO
(6) Incubate 10 minutes at the room temp
(7) Place the plate in FDSS-7000 instrument (Ex = 480 nm and […])
#- read the assay plate 6 times at 1 Hz for basal signal
#- add 1 ul/well EC80 carbachol (100 nM final)
#- continuously read the assay plate for 4 min at 1 Hz
Keywords: acetylcholine muscarinic M1 receptor, calcium kinetic assay, Fluo-4, high throughput screening, MLSMR, MLSCN, NIH Roadmap, qHTS and NCGC
Potency means the concentration at half of the fitted maximal effect.

Row | SMILES | Potency
1 | CCCCCCC/C=C\CCCCCCCCC(=O)O | inactive
2 | O=c1[nH]ccc2c(O)cccc12 | inactive
3 | CNc1cc(NS(=O)(=O)c2ccc(N)cc2)nc(NC)n1 | inactive
4 | N[C@H](C(=O)O)[C@H](O)C(=O)O | inactive
5 | O=C(O)/C=C/c1ccc(O)c(O)c1 | inactive
6 | O=c1[nH]c(=O)c2nc3ccccc3nc2[nH]1 | inactive
7 | CC(C)[C@H](NC(=O)OCc1ccccc1)C(=O)N[C@H](C=O)Cc1ccccc1 (Cbz-Val-Phe-aldehyde) | inactive
8 | NCCS(=O)O | inactive
9 | Nc1nc2[nH]c(=O)cnc2c(=O)[nH]1 | inactive
10 | N[C@@H](CS(=O)O)C(=O)O | inactive
11 | CCN(CC)CCCCCCCCOC(=O)c1cc(OC)c(OC)c(OC)c1 | 2820 nM (active)
12 | COc1ccc(C(=O)NCc2cccnc2)cc1C(=O)NCc1cccnc1 | inactive
13 | Cc1ccc2c(c1)C(N1CCN(C)CC1)=Nc1cccnc1N2 | 35.5 nM (active)
14 | Cc1ccc([N+](=O)[O-])cc1S(=O)(=O)N(C)C | inactive
15 | N#C/C(=C\c1ccc(O)c(O)c1)C(=O)NCCCNC(=O)/C(C#N)=C/c1ccc(O)c(O)c1 | inactive
16 | O=c1onc2n1-c1cc(Br)ccc1OC2 | inactive
17 | N=C(N)SCCc1cnc[nH]1 | inactive
18 | CCSC(=N)N | inactive
19 | Oc1ccc(Cn2cc[nH]c2=S)cc1 | inactive
20 | N[C@H](C(=O)O)c1cc(O)cc(O)c1 | inactive

Row | SMILES | Potency
21 | CCn1c(=O)[nH]c2cc(Cl)c(Cl)cc21 | inactive
22 | NS(=O)(=O)c1cccc2c1c([N+](=O)[O-])cc1nc(O)c(O)nc12 | inactive
23 | NC(=O)c1ccccc1 | inactive
24 | N=C(N)c1ccccc1 | inactive
25 | CC[C@@H]1Cc2cc(O)ccc2C2=C1c1ccc(O)cc1C[C@H]2CC | 12600 nM (active)
26 | CC(C)(CO)Cc1cc(C(C)(C)C)c(O)c(C(C)(C)C)c1 | inactive
27 | NC(=O)CNCCC(c1ccccc1)c1ccccc1 | inactive
28 | Cn1c(=O)c2[nH]c(-c3ccc(S(=O)(=O)O)cc3)nc2n(C)c1=O | inactive
29 | NCCNS(=O)(=O)c1cccc2c(Cl)cccc12 | inactive
30 | Cc1nc(N=Nc2ccc(C(=O)O)cc2)c(COP(=O)(O)O)c(C=O)c1O | inactive
31 | CCC(=O)N1CCN(C(=O)c2ccccc2)CC1 | inactive
32 | CCCn1c(=O)c2[nH]c(-c3ccc(S(=O)(=O)O)cc3)nc2n(CCC)c1=O | inactive
33 | COCc1nc2c([nH]1)c(=O)n(C)c(=O)n2CC(C)C | inactive
34 | CN1CCN(c2nc3cc(C(F)(F)F)ccc3n3cccc23)CC1 | inactive
35 | O=C(O)C1=CCNCC1 | inactive
36 | COc1cc2c(CCNC(C)=O)c[nH]c2cc1O | inactive
37 | O=C(O)Cc1ccc(O)c(O)c1 | inactive
38 | CCCc1c(-c2ccc(O)cc2)nn(-c2ccc(O)cc2)c1-c1ccc(O)cc1 | inactive
39 | CN(C)S(=O)(=O)c1ccc2c(c1)/C(=C/c1cc3c([nH]1)CCCC3)C(=O)N2 | inactive
40 | Nc1ncnc2c1ncn2C1CCCC1 | inactive
